Results taken from PubChem BioAssay.
Activity calls are given as the source filed them. Unless noted, no rule for the calls is given here.

What was measured:
[1] = resazurin metabolic signal in HepG2 cells – cell-based, resazurin fluorescence, 24 h, PK04 Diversity Set, profiling panel (AID 1172); conditions: HepG2 viability, higher = more signal
[2] = budding yeast growth changes without added modifier – OD600, strain BY4716, 24 h, basal condition, primary screen (AID 1173); conditions: S. cerevisiae BY4716 growth, OD600, 24 h; higher = more signal, called active from +8 up or from −8 down
[3] = viability profiling in MM1S myeloma cells – cell-based, resazurin fluorescence, basal, 24 h, PK04 Diversity Set, profiling panel (AID 1174); conditions: higher = more signal, called active from +8 up or from −8 down;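 also: MM1S multiple myeloma cell line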
[4] = target: Dihydroorotate dehydrogenase (quinone), mitochondrial (Plasmodium falciparum (isolate 3D7)) (UniProt Q08210); test: inhibition of P. falciparum DHODH – biochemical, C-terminal His tag, absorbance 600 nm, primary screen (AID 1175); conditions: PfDHODH enzyme, DCIP absorbance 600 nm; higher = more signal, called active from +8 up or from −8 down;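 also: recombinant parasite enzyme with a five histidine tag at its C terminus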
[5] = inhibition of PAO1 biofilm formation – strain PAO1, LB-PBS medium, absorbance 600 nm, primary screen (AID 1176); conditions: P. aeruginosa PAO1 growth/biofilm, A600, 12 h; higher = more signal
[6] = growth modulation of vineyard yeast isolate – strain RM11-1a, OD600, basal, 24 h, primary screen (AID 1177);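 also: cultures grown under basal conditions with no added stressor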; conditions: S. cerevisiae RM11-1a growth, OD600, 24 h; higher = more signal, called active from +8 up or from −8 down
[7] = growth of efflux-deficient E. coli DRC39 – strain DRC39, OD650, 24 h, E. coli filamentation inducers, primary screen (AID 1178);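 also: growth measured as culture turbidity by optical density at 650 nm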; conditions: E. coli DRC39 acrAB, higher = more signal, called active from +8 up or from −8 down
[8] = growth of efflux-deficient E. coli DRC39 – strain DRC39, OD650, 48 h, E. coli filamentation inducers, primary screen (AID 1179);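 also: screen aims at cell division blockers that make cells filament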; conditions: E. coli DRC39 delta-acrAB growth, higher = more signal, called active from +8 up or from −8 down
[9] = viability profiling in RPMI8226 myeloma cells – cell-based, resazurin fluorescence, basal, 24 h, PK04 Diversity Set, profiling panel (AID 1180); conditions: higher = more signal;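 also: RPMI8826 multiple myeloma cell line at 5000 cells per well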
[10] = target: E3 ubiquitin-protein ligase XIAP (Homo sapiens) (UniProt P98170); test: small molecules binding XIAP protein – biophysical, small-molecule microarray, fluorescence 635 nm, primary screen (AID 1181); conditions: higher = more signal;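 also: score merges 667 nm emission and signal to noise over triplicate slides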
[11] = system: XIP peptide (Xip251-270) binding; test: XIP fragment 251-270 binding compounds – biochemical, small-molecule microarray, fluorescence 635/667 nm, 0.1 µg/mL protein, primary screen (AID 1182); conditions: fluorescent protein binding, 635 nm, higher = more signal, called active from +8 up or from −8 down
XIP peptide (Xip251-270) = test: compounds binding XIP fragment 251-270 – biochemical, small-molecule microarray, fluorescence 635/667 nm, 0.5 µg/mL protein, primary screen (AID 1183); conditions: fluorescence 635 nm, higher = more signal
[12] = blood-stage malaria parasite viability loss – strain 3D7, DAPI fluorescence, 100 nL, primary screen (AID 1184);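 also: parasites grown inside human red blood cells in medium with human serum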; conditions: P. falciparum 3D7 growth, 3 d, higher = more signal
[13] = target: Homeobox protein Hox-A13 (Mus musculus) (UniProt Q62424); test: disruptors of Hoxa13 oligonucleotide interaction – biochemical, fluorescence polarization, labeled oligonucleotide, primary screen (AID 1185); conditions: Hoxa13:DNA binding, 15 min, higher = more signal, called active from +8 up or from −8 down
[14] = blockers of DNA damage checkpoint Chk1 activation – imaging, HeLa, hydroxyurea, phospho-Chk1 antibody, percent positive cells, primary screen (AID 1186); conditions: hydroxyurea-induced phospho-Chk1 immunofluorescence imaging, higher = more signal
[15] = blockers of DNA damage checkpoint Chk1 activation – imaging, HeLa, hydroxyurea, phospho-Chk1 nuclear intensity, primary screen (AID 1187); conditions: hydroxyurea-induced phospho-Chk1 immunofluorescence imaging, higher = more signal

E3 ubiquitin-protein ligase XIAP (Homo sapiens), sequence (P98170 whole entry, looked up, the tested form may be a part): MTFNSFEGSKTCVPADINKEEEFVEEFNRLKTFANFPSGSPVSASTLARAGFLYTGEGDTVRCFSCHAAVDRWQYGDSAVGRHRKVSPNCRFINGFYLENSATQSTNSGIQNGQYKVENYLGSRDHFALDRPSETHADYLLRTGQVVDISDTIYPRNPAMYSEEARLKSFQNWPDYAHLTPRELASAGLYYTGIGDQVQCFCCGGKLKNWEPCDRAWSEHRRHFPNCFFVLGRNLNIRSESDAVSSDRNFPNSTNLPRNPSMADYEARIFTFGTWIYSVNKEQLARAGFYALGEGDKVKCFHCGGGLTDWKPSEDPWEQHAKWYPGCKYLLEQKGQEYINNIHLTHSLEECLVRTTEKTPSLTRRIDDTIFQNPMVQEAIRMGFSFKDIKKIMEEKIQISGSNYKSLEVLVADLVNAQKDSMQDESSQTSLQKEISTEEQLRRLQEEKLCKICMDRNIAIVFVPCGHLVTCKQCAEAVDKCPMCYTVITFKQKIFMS
Dihydroorotate dehydrogenase (quinone), mitochondrial (Plasmodium falciparum (isolate 3D7)), sequence (Q08210 whole entry, looked up): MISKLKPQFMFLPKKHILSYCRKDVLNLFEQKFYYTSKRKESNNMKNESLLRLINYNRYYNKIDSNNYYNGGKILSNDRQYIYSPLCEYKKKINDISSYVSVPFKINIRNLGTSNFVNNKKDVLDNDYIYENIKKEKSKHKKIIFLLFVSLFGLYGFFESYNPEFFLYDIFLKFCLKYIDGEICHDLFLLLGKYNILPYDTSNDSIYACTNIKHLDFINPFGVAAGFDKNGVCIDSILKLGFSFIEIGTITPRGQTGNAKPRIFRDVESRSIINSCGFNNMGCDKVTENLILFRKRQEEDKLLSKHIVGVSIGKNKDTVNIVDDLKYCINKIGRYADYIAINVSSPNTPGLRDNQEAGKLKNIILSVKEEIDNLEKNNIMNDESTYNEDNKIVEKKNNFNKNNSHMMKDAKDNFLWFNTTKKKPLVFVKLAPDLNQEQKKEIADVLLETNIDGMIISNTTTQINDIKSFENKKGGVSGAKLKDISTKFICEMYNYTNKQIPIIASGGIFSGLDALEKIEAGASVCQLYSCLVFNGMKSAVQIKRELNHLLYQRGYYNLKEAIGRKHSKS
Homeobox protein Hox-A13 (Mus musculus), sequence (Q62424 whole entry, looked up): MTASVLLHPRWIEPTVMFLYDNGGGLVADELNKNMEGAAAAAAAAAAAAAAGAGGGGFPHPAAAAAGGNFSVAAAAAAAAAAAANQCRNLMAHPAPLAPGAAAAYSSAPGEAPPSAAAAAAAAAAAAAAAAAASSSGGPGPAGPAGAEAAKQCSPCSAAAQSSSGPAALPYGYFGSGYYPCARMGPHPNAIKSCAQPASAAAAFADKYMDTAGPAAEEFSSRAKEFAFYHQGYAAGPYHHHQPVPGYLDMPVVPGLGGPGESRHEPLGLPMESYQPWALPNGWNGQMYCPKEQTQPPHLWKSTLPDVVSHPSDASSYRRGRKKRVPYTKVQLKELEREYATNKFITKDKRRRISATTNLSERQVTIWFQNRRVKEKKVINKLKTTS

Row | Structure (SMILES) | z-score [1] | z-score [2] | z-score [3] | composite z-score [4] | z-score [5] | z-score [6] | z-score [7] | z-score [8] | z-score [9] | composite z-score [10] | composite z-score [11] | composite z-score (XIP peptide (Xip251-270)) | z-score [12] | z-score [13] | z-score [14] | z-score [15]
1 | COC(=O)C(CC#Cc1ccc2c(c1)[C@]1(C(=O)N2)[C@H](C(=O)N2CCc3cc(OC)c(OC)cc3C2)[C@H]2C(=O)O[C@H](c3ccccc3)[C@H](c3ccccc3)N2[C@@H]1c1ccc(O)cc1)C(=O)OC | -0.555 | 1.8 (inactive) | 1.26 (inactive) | -22.8 (active) | 3.04 (inactive) | 3.33 (inactive) | 0.414 (inactive) | 0.356 (inactive) | -0.14 | -0.167 | 0.534 (inactive) | 0.789 | -2.45 | -0.323 (inactive) | 0.297 (inactive) | 0.826 (inactive)
2 | C=C(/C(=C/C[C@@H](OC(=O)c1ccncc1)c1cccc(OCCO)c1)c1cc(C(=O)OC)ccc1OC)C(C)C | 0.677 | -0.243 (inactive) | -0.261 (inactive) | -2.04 (inactive) | 1.16 (inactive) | 0.0342 (inactive) | 2.07 (inactive) | 1.42 (inactive) | 0.301 | -0.107 | 0.577 (inactive) | 0.723 | -3.13 | -3.8 (inactive) | -0.185 (inactive) | -0.235 (inactive)
3 | C=CC[C@@]1(C(=O)NCC(O)CO)N=C(c2ccc(OCCCO)cc2)O[C@@H]1c1ccccc1 (some centres undefined) | 0.483 | -2.05 (inactive) | 0.552 (inactive) | 0.358 (inactive) | -0.223 (inactive) | -0.108 (inactive) | 2.08 (inactive) | 0.196 (inactive) | 0.934 | -0.0374 | 2.6 (inactive) | 0.691 | -0.869 | -4.25 (inactive) | -0.379 (inactive) | -0.244 (inactive)
4 | CCOC(=O)C1=CC[C@@H](c2ccc(N(CC)CC)cc2)N(S(=O)(=O)c2ccc(C)cc2)[C@H]1c1ccc([N+](=O)[O-])cc1 | -0.407 | -0.0341 (inactive) | -0.095 (inactive) | -0.719 (inactive) | 0.698 (inactive) | -0.101 (inactive) | -0.19 (inactive) | -0.0619 (inactive) | -1.06 | -0.0143 | 0.326 (inactive) | 0.357 | -2.1 | -1.99 (inactive) | 0.0638 (inactive) | -0.244 (inactive)
5 | O=C1O[C@H](c2ccccc2)[C@H](c2ccccc2)N2[C@H]1[C@@H](C(=O)N1CCCCCCC1)[C@]1(C(=O)Nc3ccccc31)[C@H]2c1ccc(O)cc1 | -0.642 | -0.147 (inactive) | -2.64 (inactive) | 0.64 (inactive) | 0.995 (inactive) | 0.767 (inactive) | -0.328 (inactive) | -0.128 (inactive) | -2.73 | 2.57 | 4.72 (inactive) | 0.943 | 0.61 | 2.7 (inactive) | 0.323 (inactive) | 0.725 (inactive)
6 | O=C1O[C@H](c2ccccc2)[C@H](c2ccccc2)N2[C@H]1[C@@H](C(=O)N1CCCCCCC1)[C@]1(C(=O)Nc3ccc(C#CCCO)cc31)[C@H]2c1ccc(OCCO)cc1 | 1.08 | 0.905 (inactive) | 0.332 (inactive) | 0.521 (inactive) | 0.0568 (inactive) | -0.0365 (inactive) | 0.136 (inactive) | -0.656 (inactive) | 0.543 | 2.52 | 5.42 (inactive) | 0.963 | -1.98 | -8.67 (active) | -0.141 (inactive) | -0.203 (inactive)
7 | CCN(CC)c1ccc(N2CC=CC34O[C@@H]5/C=C\CCCOC(=O)C5[C@H]3C(=O)N(CCCCCO)[C@@H]4C2=O)cc1 (some centres undefined) | -0.162 | -0.606 (inactive) | 0.361 (inactive) | -0.706 (inactive) | -0.553 (inactive) | -0.27 (inactive) | -0.388 (inactive) | -0.241 (inactive) | 0.681 | -0.0264 | -0.0261 (inactive) | 0.0595 | 1.98 | -5.15 (inactive) | -0.0764 (inactive) | 0.34 (inactive)
8 | COc1ccc(C#Cc2ccc3c(c2)[C@]2(C(=O)N3)[C@H](c3ccc(OCCO)cc3)N3[C@H](c4ccccc4)[C@H](c4ccccc4)OC(=O)[C@H]3[C@@H]2C(=O)N2CCN(c3ncccn3)CC2)cc1 | 1.45 | 1.56 (inactive) | 1.48 (inactive) | -1.7 (inactive) | 1.66 (inactive) | 1.92 (inactive) | 0.101 (inactive) | -0.344 (inactive) | 1.61 | 0.16 | -0.138 (inactive) | 0.0154 | -1.31 | 1.1 (inactive) | -0.246 (inactive) | -0.0676 (inactive)
9 | CC(C)C(CO)N1C(=O)[C@@H]2[C@H]3C(=O)OCC=C[C@H]3OC23C=CCN(Cn2nnc4ccccc42)C(=O)[C@@H]13 (some centres undefined) | 0.288 | 0.959 (inactive) | -0.281 (inactive) | 0.237 (inactive) | 0.894 (inactive) | 0.68 (inactive) | -0.497 (inactive) | -0.708 (inactive) | -0.0558 | 0.175 | -0.406 (inactive) | -0.705 | -0.229 | -3.05 (inactive) | 0.123 (inactive) | 0.11 (inactive)
